Screening results deposited in PubChem by National Center for Advancing Translational Sciences (NCATS).
MARV entry inh: inhibitors of Marburg virus binding or cell entry | Marburg virus pseudotyped entry inhibition, cell reporter | Potency, µM (titrated, usually from 37.8 µM), without a hit: top-dose activity change, negative = inhibition, most hits filed as inhibitors | hit rate 1.8% among 300,000 | AID 540276; calls by dose curve; tested in HEK293 cells; further: potency means the concentration at half of the fitted maximal effect
HCMV inh: blocks human cytomegalovirus replication; HFF cells, HCMV-luciferase reporter, 72 h; hits give low values; activity change, negative = inhibition, % at 57.5 µM; hit rate 4.5% among 410,000; AID 1259415; in the data active means activity change below about -60%; inconclusive means no clear call, values can overlap the other calls; inactive means above about -39%
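After 16 h attachment at 37C, HFF cells received test compound and HCMV-luciferase (1 PFU/cell); reporter luminescence read 72 h later, data normalized against buffer-only and known inhibitor Salinomycin.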
Pf growth 96h: P. falciparum growth inhibition at 96 hour, primary screen for plastid delayed-death inhibitors; P. falciparum luciferase reporter growth, 96 h; Potency, µM (titrated, usually from 28.7 µM), for inactives: at the highest dose activity change, negative = inhibition, most hits filed as inhibitors; hit rate 6.9% among 320,000; further: potency means the concentration at half of the fitted maximal effect
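Cell-based qHTS: luciferase-tagged P. falciparum in erythrocytes (2% hematocrit, 0.05% parasitemia final) incubated with compounds for 96 hours, 37 C, 5% CO2; luciferase detection reagent then added and luminescence measured.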
Lassa entry inh: Lassa virus entry inhibition; Lassa virus pseudotype entry inhibition, cell reporter; Potency, µM (doses to about 37.9 µM), without a hit: top-dose activity change, negative = inhibition, actives largely listed as inhibitors; hit rate 1.2% among 300,000; calls by dose curve; tested in HEK293 cells; further: potency means the concentration at half of the fitted maximal effect; nearly all actives have a fitted effect of over 50% in size
Pf growth 48h: inhibits P. falciparum growth in the first generation, 48 h. Potency, µM (titrated, usually from 28.7 µM), for the others: top-dose activity change, negative = inhibition, most hits filed as inhibitors. hit rate 5.9% among 310,000. P. falciparum luciferase growth in erythrocytes, 48 h; further: potency means the concentration at half of the fitted maximal effect
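Erythrocytes infected with P. falciparum carrying an integrated firefly luciferase reporter (2% hematocrit, 0.1% parasitemia final) were exposed to compounds in RPMI 1640 with 0.5% Albumax at 37 C, 5% CO2. Growth inhibition was scored as reduced luminescence.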
HCV inhibitor: HCV inhibition; AID 651820; hit rate 3.4% among 340,000; Huh7.5.1 HCVcc-Cre infection, luciferase reporter, 44 h; Potency, µM (titrated, usually from 41.8 µM), for inactives: at the highest dose activity change, negative = inhibition, hits mostly inhibitors; further: potency means the concentration at half of the fitted maximal effect
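Cells (1,000/well) were plated 4 h before compound, then infected with HCVcc-Cre virus (~0.5 moi). After 44 h further culture, infection was read as luciferase luminescence following a 15 min substrate incubation at room temperature.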
Starred values were filed as active, the others as inactive; i = inactive; ? = inconclusive; . = no result given; [ ] = dose if it differs, or a comment. Shown are actives, neighbours in structure and some others; about 14% of the full set was active somewhere. Unless noted, the call rests on the fitted dose curve; in most records, active means well fitted inhibition curve with a large enough effect; inconclusive means small, poorly fitted or top-dose-only effect, or another doubt; inactive means no such curve, though single readings can be large or run the other way. On the % scale 0 is the no-effect control and ±100 the full control effect.

SMILES | MARV entry inh | HCMV inh | Pf growth 96h | Lassa entry inh | Pf growth 48h | HCV inhibitor
Cc1ccc(C(=O)Nc2cccc(C(F)(F)F)c2)cc1Nc1cncnc1 | . | ? | 12µM* | . | 1% | ?
COc1ccc(OC)c(NC(=O)COC(=O)c2c3c(nc4ccccc24)CCCC3)c1 | 5.2µM* | -32 | . | 21µM* | 8.3µM* | 0.89µM*
O=C1C(Cl)=C(NCCCN2CCOCC2)C(=O)c2ccccc21 | ? | 6 | . | ? | . | 10µM*
CCCOc1ccc(C(O)C(CN2CCOCC2)c2ccccc2)cc1 (stereo not drawn) | -6% | ? | 8.3µM* | -20% | 8.3µM* | -3%
O=C(C1=C[C@H](c2csc3ccccc23)C[C@H](OCCCCO)O1)N1CCN(Cc2ccccc2)CC1 | . | -1 | 2.3µM* | . | 3.7µM* | -4%
Cc1nnc(NC(=O)NCN2C(=O)C3C4C=CC(C4)C3C2=O)s1 (stereo not drawn) | 4% | -32 | 3.7µM* | 3% | ? | 13%
O=C(CCN1C(=O)/C(=C\c2cccs2)SC1=S)NC1=NCCS1 | ? | -31 | 30% | -2% | 13% | 21%
CCOC(=O)c1c(C)[nH]c(C)c1S(=O)(=O)N1CCC(C(=O)NCc2cccc(C)c2)CC1 | . | -22 | . | -7%[46.1 µM] | . | .
COc1ccc([C@]23Cc4cc(OC)c(OC)cc4C(O2)c2c(c4ccccc4oc2=O)O3)cc1 | . | . | ? | . | 31%[5.75 µM] | .
Cc1nn(-c2ccccc2)c(C)c1NC(=O)COC(=O)c1ccc(O)cc1O | 4%[46.1 µM] | 15 | ? | -29%[46.1 µM] | -1% | -16%
N#CC(C#N)=C1C=CC=CN1/C(=C\c1ccco1)C(=O)c1ccc(-c2ccccc2)cc1 | 16µM* | -101* | ? | ? | ? | ?
CSc1ccc(C2=CC(=O)C[C@H](c3ccc4c(c3)OCO4)C2)cc1 | . | -64* | 11% | . | 9% | 17%
CN1/C(=N\O)c2cccc3cccc1c23 | -4% | -60* | . | -16% | 16% | -27%
OCC(O)CS (stereo not drawn) | . | . | 15% | . | 2% | .
COc1ccc(NC(=O)CCn2c(=O)c3cccn3c3cccnc32)c(OC)c1 | . | ? | . | 5%[46.1 µM] | . | .
CCOc1ccc(NC(=O)CSc2oc(-c3cccs3)nc2S(=O)(=O)c2ccc(C)cc2)cc1 | -1%[46.1 µM] | 21 | . | 0%[46.1 µM] | . | .
CCCCCCc1cc2cc(-c3nnc(-c4cc(OC)c(OC)c(OC)c4)o3)c(=O)oc2cc1O | -2% | . | 18% | 3% | 3% | ?
CNC(=S)N1N=C(c2ccc(OC)cc2)CC1c1ccccc1Cl (stereo not drawn) | ? | -39 | ? | ? | ? | ?
CCC(C(=O)NC1CCCC1)N(Cc1ccccc1Cl)C(=O)c1snc(C(N)=O)c1N (stereo not drawn) | ? | -6 | 10% | . | ? | ?
Cc1ccc(OCc2cc(C(=O)N(C)CCc3nc4ccccc4[nH]3)no2)cc1C | . | 0 | 63% | . | ? | ?
O=C(Nc1ccc2c(c1)oc1ccccc12)c1cccnc1 | 10%[46.1 µM] | 54 | 2.1µM* | -7% | ? | ?
CCCC1(c2ccccc2)NC(=O)N(CC(=O)N2CC(=O)Nc3ccccc32)C1=O (stereo not drawn) | . | 5 | ? | . | 2.9µM* | 19%
Cn1c(=O)oc2cc(S(=O)(=O)N3CCCC(C(=O)NCc4ccc(F)cc4)C3)ccc21 (stereo not drawn) | -3%[46.1 µM] | -24 | . | 3%[46.1 µM] | . | .
O=C(Cn1cnc2c(oc3ccccc32)c1=O)Nc1ccccc1C(F)(F)F | . | 17 | . | -15%[46.1 µM] | . | .
CN(C)c1ccc(/C=C2\SC(=O)N(CCc3nnc(N)s3)C2=O)cc1 | 1.1µM* | ? | 0% | ? | -14% | -18%
SMILES | MARV entry inh | HCMV inh | Pf growth 96h | Lassa entry inh | Pf growth 48h | HCV inhibitor
O=C1OC(c2cc(I)c(O)c(I)c2)(c2cc(I)c(O)c(I)c2)c2ccccc21 | . | 3 | . | . | . | .
Cn1c(=O)c(Nc2ccc(O)cc2)c2c3c(cccc31)C(=O)c1ccccc1-2 | -29% | -61* | ? | -4% | ? | ?
CC(=O)Nc1ccc(S(=O)(=O)n2nc(-c3ccc(C)cc3)nc2N)cc1 | -22%[46.1 µM] | 20 | 1.7µM* | -22% | -14% | ?
CC1=NN(c2ccc([N+](=O)[O-])cc2)C(=O)/C1=C\N(C)C | 8% | 4 | 7.4µM* | 7% | 21% | 16%
O=C(Nc1cccc(C(=O)OCc2cc(=O)n3nc(C4CC4)sc3n2)c1)c1ccc(F)cc1 | . | 79 | . | 1%[46.1 µM] | . | .
O=C(C#Cc1ccccc1)c1ccc([N+](=O)[O-])cc1 | -21% | -88* | ? | ? | . | ?
Cc1ccc(N2C(=O)c3cccc([N+](=O)[O-])c3C2=O)cc1C | -5%[46.1 µM] | -34 | 18% | 2% | 8% | 13%
COc1ccc(N2CCN(C(=O)CCCCCn3c(=S)[nH]c4ccc(N5CCOCC5)cc4c3=O)CC2)cc1 | . | -28 | . | . | . | .
O=C(CCc1nc2ccccc2c(=O)[nH]1)N1CCN(S(=O)(=O)c2cccc(F)c2)CC1 | 1% | 20 | -19% | 1% | ? | .
N#Cc1ccccc1OCCN1C(=O)c2ccccc2C1=O | ? | -8 | -25% | 20% | 43% | ?
CCOC(=O)C1=CCN(S(=O)(=O)c2ccccc2Cl)C1c1ccccc1 (stereo not drawn) | . | -27 | . | . | . | .
COc1ccc(N2CCN(C(=O)c3[nH]c4ccc(OC)cc4c3C)CC2)cc1 | ? | 19 | 14% | -16%[46.1 µM] | 8% | 15%
CN(c1ccccc1)S(=O)(=O)c1cccc(C(=O)NCC(c2cccs2)N2CCOCC2)c1 (stereo not drawn) | . | 4 | . | . | . | .
O=C(NCCN1CCC(n2c(=O)[nH]c3ccccc32)CC1)c1cccnc1Cl | . | 15 | . | . | . | .
Cn1c(CCCCCN)nc2ccccc21 | -21%[46.1 µM] | 11 | 10µM* | 15% | ? | 0%
COc1ccccc1CC(=O)N1CCN(c2ccccn2)CC1 | 5% | -73* | ? | 0% | 18% | -6%
COc1ccc(C(=O)NCC(c2cccs2)S(=O)(=O)c2ccc(F)c(C)c2)cc1 (stereo not drawn) | . | 6 | . | 7%[46.1 µM] | . | .
CC(=O)N/C(N)=N/c1nc2cc([N+](=O)[O-])ccc2o1 | ? | -66* | 125% | ? | 101% | 1%
COc1cc(Nc2nc(SCC(=O)c3ccc(Br)cc3)nc3ccccc23)cc(OC)c1 | . | -62* | . | -22%[46.1 µM] | . | .
CC1=CC(=C(C#N)c2nc3ccccc3s2)C=C(C)N1CC1CCCO1 (stereo not drawn) | ? | 38 | 2.9µM* | 23% | ? | 11µM*
CC(C(=O)NC1CCCC1)n1c(-c2ccccn2)nc2ccccc21 (stereo not drawn) | . | -12 | . | . | . | .
CCN1CCN(c2ncnc3c2oc2nc(C(C)C)c4c(c23)CCC4)CC1 | 0% | . | 3.3µM* | . | 16% | .
CC1CCc2cc(F)cc3c(O)c(C(=O)NCCN(C)C)c(=O)n1c23 (stereo not drawn) | . | 2 | 9.3µM* | . | 0% | -18%
CCN(CC)CCN1C(=O)C(=O)/C(=C(/O)c2cccc(OC)c2)C1c1ccccn1 (stereo not drawn) | 2% | 23 | 12µM* | 6% | ? | 5%
COc1ccc([C@]23Cc4cc(C#N)ccc4[C@H](O2)c2c(cc(C)n(Cc4ccccc4)c2=O)O3)cc1 | ? | . | -4%[5.75 µM] | . | 1.9µM* | .
COCc1cc(C)nc2c1C(=O)NC(c1ccc(C)cc1)N2Cc1ccccc1 (stereo not drawn) | . | -2 | . | 8%[46.1 µM] | . | .
